From PubChem BioAssay come the findings set out here.

The target in experiment [1] is Bcl-2-like protein 1 (Homo sapiens) (UniProt Q07817). Kind of experiment: Bcl-xL BH3-peptide displacement, hit confirmation – biochemical, fluorescence polarization, counter-screen for MCL1 inhibitor project (AID 2166). The following applies: GST-Bcl-xL / FITC-Bim BH3 peptide FP binding; at 10.9 µM; active compounds read high. (In general: In fluorescence polarisation assays a small probe gives low polarisation when free and higher when bound to something large.)

For experiment [2], the target named is Induced myeloid leukemia cell differentiation protein Mcl-1 (Homo sapiens) (UniProt Q07820). Kind of experiment: MCL1-BIM peptide interaction disruptors – biochemical, fluorescence polarization, triplicate, confirmation (AID 2168;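 active means inhibition above the average of all tested compounds plus 3 SD, cut at about 40% in these data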;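 further: 0% = DMSO wells and 100% = unlabeled Bim-BH3 control peptide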). The following applies: GST-MCL1 / FITC-Bim-BH3 fluorescence polarization; at 10.9 µM; active compounds read high.
The target in experiment [3] is Glutathione S-transferase omega-1 (Homo sapiens) (UniProt P78417). As to the kind of experiment: recombinant GSTO1 blockers, retest – biochemical, fluorescence polarization, triplicate, counter-screen for RBBP9 inhibitor project, confirmation (AID 2176;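 active means inhibition above the primary screen's cutoff, its mean inhibition plus 3 SD, cut at about 35% in these data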;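 further: loss of polarization as inhibitors block binding of rhodamine sulfonate ester activity probe; 0% = GSTO1 with DMSO and 100% = wells lacking GSTO1 enzyme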). The following applies: recombinant GSTO1, probe fluorescence polarization; at 5.96 µM; active compounds read high.
Experiment [4] deals with Insulin-degrading enzyme (Homo sapiens) (UniProt P14735). Kind of experiment: cellular IDE Abeta-cleavage inhibition – fluorescence polarization, HEK cells, FAbetaB substrate, confirmation (AID 435028;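 active means mean inhibition across triplicate wells above the cutoff set by the earlier primary insulin-degrading enzyme screen, cut at about 16% in these data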;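 further: 0% = DMSO wells and 100% = 60 µM reference IDE inhibitor Ii1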). The following applies: at 5.59 µM, active compounds read high.
The nature of experiment [5]: HEK cell viability loss – luminescence, cytotoxicity control for IDE inhibitor project (AID 449730; in the data active means inhibition above about 22%;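 further: 0% = vehicle wells and 100% = reference cytotoxic drug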). The following applies: HEK293 cytotoxicity, ATP luminescence; at 5.59 µM; active compounds read high.
Experiment [6] deals with Serine protease HTRA1 (Homo sapiens) (UniProt Q92743). Kind of experiment: confirming inhibition of human HTRA1 – biochemical, fluorescence polarization, confirmation (AID 540248;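 active means mean inhibition over three repeats above a set limit taken from the earlier primary screen, cut at about 37% in these data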;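 further: 0% = HTRA1 with DMSO and 100% = wells lacking HTRA1; inhibitors block probe binding so polarization drops and inhibition rises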). The following applies: recombinant HTRA1, FP-rhodamine activity-based probe, at 5.96 µM, active compounds read high.
Experiment [7] deals with Nuclear receptor coactivator 3 (Homo sapiens) (UniProt Q9Y6Q9). Kind of experiment: NCOA3 GAL4-fusion reporter inhibition – cell-based, luminescence, quadruplicate, confirmation (AID 588792;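 active means mean inhibition over 43.08%, the solvent-only control mean plus 3 SD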;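 further: 0% = DMSO treated cells and 100% = gossypol at 36 µM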). The following applies: HEK293 GAL4-SRC3 luciferase reporter, at 3.6 µM, active compounds read high. Background: A reporter such as luciferase makes a cellular process visible.
The subject of experiment [8] is transactivating tegument protein VP16 (Human herpesvirus 1), Gal4-VP16 luciferase reporter. As to the kind of experiment: repression of VP16-driven luciferase reporter – cell-based, luminescence, high throughput, counter-screen for SRC3 inhibitor project (AID 588794; in the data active means inhibition above about 30%). The following applies: mammalian cells, at 3.6 µM, active compounds read high.
Experiment [9] has as its target Nuclear receptor coactivator 1 (Homo sapiens) (UniProt Q15788). Kind of experiment: NCOA1 GAL4-fusion reporter inhibition – cell-based, luminescence, quadruplicate, confirmation (AID 588820;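 active means mean inhibition above 46.68%, the untreated control wells mean plus 3 SD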;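 further: 0% = DMSO wells and 100% = gossypol 36 µM treated wells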). The following applies: HEK293 GAL4-SRC1 luciferase reporter, at 3.6 µM, active compounds read high.
Experiment [10] can be described thus: repression of VP16-driven luciferase reporter – cell-based, luminescence, high throughput, counter-screen for SRC1 inhibitor project (AID 588824; in the data active means inhibition above about 25%). The following applies: cell-based VP16 transactivation luciferase luminescence; at 3.6 µM; active compounds read high.
The target in experiment [11] is (Lyso)-N-acylphosphatidylethanolamine lipase (Mus musculus) (UniProt Q8VD66). As to the kind of experiment: mouse ABHD4 hydrolase blockers, triplicate – biochemical, fluorescence polarization, confirmation (AID 720658;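 active means mean inhibition across replicates above the hit cutoff set in the primary screen, cut at about 30% in these data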;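 further: 0% = wild-type ABHD4 with DMSO and 100% = catalytically dead S159A mutant with DMSO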). The following applies: purified mABHD4, FP-Rh probe fluorescence polarization; at 8.92 µM; active compounds read high.
The target in experiment [12] is Lytic switch protein BZLF1 (Epstein-Barr virus (strain B95-8)) (UniProt P03206). As to the kind of experiment: blockers of Zta-ZRE DNA complex – biochemical, fluorescence polarization, triplicate, confirmation (AID 2361;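 active means mean inhibition across triplicate runs above the hit threshold derived for the original primary screen, cut at about 33% in these data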;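 further: 0% = Zta with DMSO and 100% = wells lacking Zta protein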). The following applies: Zta-ZRE DNA binding, at 11.1 µM, active compounds read high.
Experiment [13] deals with Epstein-Barr virus nuclear antigen 1 (EBNA-1), Human herpesvirus 4. As to the kind of experiment: blockers of EBV EBNA-1 binding to DNA – biochemical, fluorescence polarization, counter-screen for ZTA inhibitor project (AID 2362; call rule not given here). The following applies: EBNA-1 DNA binding, at 14.8 µM, active compounds read high.
For experiment [14], the target named is Protein-arginine deiminase type-4 (Homo sapiens) (UniProt Q9UM07). Kind of experiment: protein arginine deiminase 4 blockade, retest – biochemical, fluorescence polarization, confirmation (AID 488796;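 active means mean inhibition across replicates above the hit cutoff set by the earlier primary screen, cut at about 15% in these data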;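 further: inhibitors block active-site labeling by the probe so polarization falls; 0% = PAD4 with probe and DMSO and 100% = probe without PAD4 enzyme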). The following applies: recombinant PAD4, RCA probe fluorescence polarization; at 6.36 µM; active compounds read high.
Experiment [15] can be described thus: BSA probe fluorescence interference – biochemical, TAMRA-labeled BSA, counter-screen for TCR-CD3 interaction inhibitor project (AID 652035; in the data active means inhibition above about 23%;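 further: 0% = buffer low control and 100% = reference high control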). The following applies: TAMRA-labeled BSA probe fluorescence counterscreen; at 9.4 µM; active compounds read high.
Experiment [16] has as its system T-cell receptor (TCR)-CD3 interaction, human. Kind of experiment: blockers of TCR binding to CD3 – biochemical, fluorescence, TAMRA-labeled TCR probe, confirmation (AID 652036; in the data active means inhibition above about 19%). The following applies: TAMRA-labeled TCR probe fluorescence binding assay; at 9.4 µM; active compounds read high.

Usually inhibition stands for the relative decrease from the control value, in per cent.

The structures appear in SMILES notation. A number with no mark means an inactive call. Some of the results follow. Calls of active or inactive are those of the source.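 How the source made its calls, unless noted: active means inhibition above a cutoff equal to the mean inhibition of all tested compounds plus 3 SD (cut at about 30% in these data); inactive means the rest.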

Sequence of Bcl-2-like protein 1 (Homo sapiens) (Q07817 whole entry, looked up): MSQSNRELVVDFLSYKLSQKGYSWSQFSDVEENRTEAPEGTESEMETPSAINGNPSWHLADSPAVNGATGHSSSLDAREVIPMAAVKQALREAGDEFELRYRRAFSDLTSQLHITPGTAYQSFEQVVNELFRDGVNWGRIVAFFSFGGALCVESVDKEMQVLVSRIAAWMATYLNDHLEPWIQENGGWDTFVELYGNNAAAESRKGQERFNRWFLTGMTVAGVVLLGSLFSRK
Sequence of Induced myeloid leukemia cell differentiation protein Mcl-1 (Homo sapiens) (Q07820 whole entry, looked up): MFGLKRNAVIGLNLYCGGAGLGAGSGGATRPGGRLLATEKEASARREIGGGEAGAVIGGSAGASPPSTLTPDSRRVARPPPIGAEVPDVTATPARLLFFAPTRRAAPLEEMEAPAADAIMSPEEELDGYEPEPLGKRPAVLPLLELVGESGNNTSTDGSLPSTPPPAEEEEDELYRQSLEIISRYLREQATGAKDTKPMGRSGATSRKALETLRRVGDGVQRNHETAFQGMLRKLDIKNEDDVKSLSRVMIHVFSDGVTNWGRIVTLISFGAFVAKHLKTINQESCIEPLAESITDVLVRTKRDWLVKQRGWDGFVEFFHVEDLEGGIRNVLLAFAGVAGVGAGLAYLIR
Sequence of Glutathione S-transferase omega-1 (Homo sapiens) (P78417 whole entry, looked up): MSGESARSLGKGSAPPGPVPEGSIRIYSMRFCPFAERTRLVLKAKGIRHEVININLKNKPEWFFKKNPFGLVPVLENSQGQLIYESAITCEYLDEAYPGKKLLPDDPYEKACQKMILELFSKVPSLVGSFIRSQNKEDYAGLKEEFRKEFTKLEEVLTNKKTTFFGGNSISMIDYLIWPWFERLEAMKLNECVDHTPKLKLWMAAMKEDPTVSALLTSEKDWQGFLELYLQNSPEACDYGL
Sequence of Nuclear receptor coactivator 1 (Homo sapiens) (Q15788 whole entry, looked up, the tested form may be a part): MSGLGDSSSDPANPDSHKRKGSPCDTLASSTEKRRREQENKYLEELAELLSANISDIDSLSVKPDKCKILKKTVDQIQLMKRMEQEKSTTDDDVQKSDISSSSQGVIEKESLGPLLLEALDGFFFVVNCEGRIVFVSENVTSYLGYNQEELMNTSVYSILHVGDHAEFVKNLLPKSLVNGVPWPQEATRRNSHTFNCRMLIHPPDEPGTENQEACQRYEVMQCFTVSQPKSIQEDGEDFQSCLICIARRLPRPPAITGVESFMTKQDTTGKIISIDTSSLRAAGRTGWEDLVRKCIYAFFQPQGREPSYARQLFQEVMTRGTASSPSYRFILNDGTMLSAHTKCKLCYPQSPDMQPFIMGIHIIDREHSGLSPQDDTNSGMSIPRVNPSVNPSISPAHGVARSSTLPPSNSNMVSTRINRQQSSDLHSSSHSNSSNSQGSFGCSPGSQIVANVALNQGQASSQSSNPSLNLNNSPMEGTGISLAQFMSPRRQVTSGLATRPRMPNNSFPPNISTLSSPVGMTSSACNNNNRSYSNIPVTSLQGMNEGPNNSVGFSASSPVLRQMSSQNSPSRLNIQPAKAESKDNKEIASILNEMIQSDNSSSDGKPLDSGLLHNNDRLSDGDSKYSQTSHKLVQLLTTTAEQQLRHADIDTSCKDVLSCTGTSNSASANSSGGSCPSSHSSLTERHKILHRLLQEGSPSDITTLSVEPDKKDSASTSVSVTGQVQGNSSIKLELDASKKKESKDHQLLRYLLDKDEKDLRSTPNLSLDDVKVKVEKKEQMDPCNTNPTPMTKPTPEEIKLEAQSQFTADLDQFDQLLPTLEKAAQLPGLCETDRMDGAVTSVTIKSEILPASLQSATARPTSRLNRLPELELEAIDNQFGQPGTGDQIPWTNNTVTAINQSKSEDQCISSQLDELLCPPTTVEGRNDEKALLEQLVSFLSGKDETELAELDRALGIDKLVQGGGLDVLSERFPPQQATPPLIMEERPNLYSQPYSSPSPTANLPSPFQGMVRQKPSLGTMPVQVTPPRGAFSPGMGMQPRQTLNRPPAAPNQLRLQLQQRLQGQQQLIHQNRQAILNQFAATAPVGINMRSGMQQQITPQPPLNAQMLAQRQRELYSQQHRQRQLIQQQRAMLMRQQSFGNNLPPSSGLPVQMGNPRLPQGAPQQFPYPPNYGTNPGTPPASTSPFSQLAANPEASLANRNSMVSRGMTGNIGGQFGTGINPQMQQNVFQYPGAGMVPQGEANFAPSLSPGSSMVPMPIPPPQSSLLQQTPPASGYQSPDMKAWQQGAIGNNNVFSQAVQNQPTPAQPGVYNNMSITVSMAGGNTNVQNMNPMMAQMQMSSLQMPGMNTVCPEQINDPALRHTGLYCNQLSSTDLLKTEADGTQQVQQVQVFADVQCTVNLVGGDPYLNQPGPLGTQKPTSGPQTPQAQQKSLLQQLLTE
Sequence of Lytic switch protein BZLF1 (Epstein-Barr virus (strain B95-8)) (P03206 whole entry, looked up): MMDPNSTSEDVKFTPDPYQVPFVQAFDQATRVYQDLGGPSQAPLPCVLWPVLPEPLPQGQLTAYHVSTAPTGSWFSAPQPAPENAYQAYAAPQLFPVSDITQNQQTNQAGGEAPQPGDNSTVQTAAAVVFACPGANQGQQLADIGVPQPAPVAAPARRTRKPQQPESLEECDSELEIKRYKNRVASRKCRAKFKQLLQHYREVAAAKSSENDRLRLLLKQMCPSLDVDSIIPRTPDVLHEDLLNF
Sequence of (Lyso)-N-acylphosphatidylethanolamine lipase (Mus musculus) (Q8VD66 whole entry, looked up): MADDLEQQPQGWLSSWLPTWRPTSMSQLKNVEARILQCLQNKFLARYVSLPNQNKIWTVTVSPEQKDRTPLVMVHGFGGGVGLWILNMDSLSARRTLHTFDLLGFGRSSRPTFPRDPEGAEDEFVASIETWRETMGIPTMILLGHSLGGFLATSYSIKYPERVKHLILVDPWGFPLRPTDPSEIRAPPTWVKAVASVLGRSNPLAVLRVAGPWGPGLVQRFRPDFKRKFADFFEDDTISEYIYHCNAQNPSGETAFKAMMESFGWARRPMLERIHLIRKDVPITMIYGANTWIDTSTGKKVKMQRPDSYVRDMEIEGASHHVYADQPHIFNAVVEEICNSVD
Sequence of Nuclear receptor coactivator 3 (Homo sapiens) (Q9Y6Q9 whole entry, looked up, the tested form may be a part): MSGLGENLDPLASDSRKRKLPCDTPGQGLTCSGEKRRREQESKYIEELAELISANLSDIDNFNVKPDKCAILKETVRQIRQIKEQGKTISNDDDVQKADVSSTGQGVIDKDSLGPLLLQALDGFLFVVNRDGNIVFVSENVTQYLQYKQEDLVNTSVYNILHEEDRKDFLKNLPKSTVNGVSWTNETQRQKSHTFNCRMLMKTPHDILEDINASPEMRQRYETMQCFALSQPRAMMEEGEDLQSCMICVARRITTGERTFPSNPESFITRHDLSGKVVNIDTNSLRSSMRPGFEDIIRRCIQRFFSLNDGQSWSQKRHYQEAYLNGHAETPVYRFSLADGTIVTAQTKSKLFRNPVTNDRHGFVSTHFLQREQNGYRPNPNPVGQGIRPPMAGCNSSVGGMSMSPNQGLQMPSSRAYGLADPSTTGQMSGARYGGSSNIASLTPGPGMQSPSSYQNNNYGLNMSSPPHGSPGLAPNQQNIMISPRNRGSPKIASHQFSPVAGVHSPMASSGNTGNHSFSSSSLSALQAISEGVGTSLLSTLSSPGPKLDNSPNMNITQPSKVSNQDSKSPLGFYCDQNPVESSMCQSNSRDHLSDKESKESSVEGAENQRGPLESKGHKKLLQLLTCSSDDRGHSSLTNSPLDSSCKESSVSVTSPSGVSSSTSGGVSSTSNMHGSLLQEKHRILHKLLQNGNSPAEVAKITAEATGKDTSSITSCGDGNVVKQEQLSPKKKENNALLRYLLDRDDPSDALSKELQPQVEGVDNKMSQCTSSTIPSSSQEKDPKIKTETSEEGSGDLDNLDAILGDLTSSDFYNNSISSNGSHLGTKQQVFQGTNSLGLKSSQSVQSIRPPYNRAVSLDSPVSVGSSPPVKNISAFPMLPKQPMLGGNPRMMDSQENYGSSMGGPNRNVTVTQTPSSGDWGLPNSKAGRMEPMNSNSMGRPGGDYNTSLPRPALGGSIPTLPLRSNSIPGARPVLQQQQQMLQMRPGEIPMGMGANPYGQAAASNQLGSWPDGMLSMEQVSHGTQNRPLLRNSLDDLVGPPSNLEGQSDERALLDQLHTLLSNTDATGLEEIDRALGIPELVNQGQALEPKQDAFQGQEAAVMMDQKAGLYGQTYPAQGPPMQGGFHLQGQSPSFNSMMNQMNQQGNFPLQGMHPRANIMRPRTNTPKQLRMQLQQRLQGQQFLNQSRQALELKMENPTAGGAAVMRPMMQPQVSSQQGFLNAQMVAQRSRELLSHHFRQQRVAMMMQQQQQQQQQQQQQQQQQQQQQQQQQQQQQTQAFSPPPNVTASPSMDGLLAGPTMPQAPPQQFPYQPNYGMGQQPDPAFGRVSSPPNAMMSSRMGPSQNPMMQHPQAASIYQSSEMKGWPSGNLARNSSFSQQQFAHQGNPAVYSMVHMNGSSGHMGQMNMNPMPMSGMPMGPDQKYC
Sequence of Protein-arginine deiminase type-4 (Homo sapiens) (Q9UM07 whole entry, looked up): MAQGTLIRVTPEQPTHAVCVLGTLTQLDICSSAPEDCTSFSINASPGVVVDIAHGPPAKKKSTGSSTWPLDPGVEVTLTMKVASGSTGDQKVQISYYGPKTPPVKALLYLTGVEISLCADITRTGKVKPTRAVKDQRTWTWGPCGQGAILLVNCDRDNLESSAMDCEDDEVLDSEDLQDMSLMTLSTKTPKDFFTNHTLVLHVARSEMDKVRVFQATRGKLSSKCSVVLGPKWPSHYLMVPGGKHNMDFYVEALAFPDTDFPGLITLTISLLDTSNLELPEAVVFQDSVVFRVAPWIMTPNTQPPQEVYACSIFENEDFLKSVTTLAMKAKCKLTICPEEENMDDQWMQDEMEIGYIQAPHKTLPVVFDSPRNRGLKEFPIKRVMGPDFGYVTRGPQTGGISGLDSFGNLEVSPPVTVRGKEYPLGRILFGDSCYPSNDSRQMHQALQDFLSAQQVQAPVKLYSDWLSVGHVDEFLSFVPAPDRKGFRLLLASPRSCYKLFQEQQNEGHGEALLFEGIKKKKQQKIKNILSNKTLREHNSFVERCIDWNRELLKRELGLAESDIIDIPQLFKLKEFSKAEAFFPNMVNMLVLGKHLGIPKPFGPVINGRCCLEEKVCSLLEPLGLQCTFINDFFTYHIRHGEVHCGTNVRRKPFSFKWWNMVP

For the compound `O=C(O)c1ccccc1N=N/C(=N/Nc1cc(S(=O)(=O)O)ccc1O)c1ccccc1`, the inhibition in experiment [1] was 29.1%; in [2], 69.6% (active).

Turning to `CCOC(=O)c1cc2n(c1N)-c1ccccc1C2=O`, the values for the inhibition in experiment [1] and in experiment [2] were 91.1% (active) and 106% (active), respectively.

In the case of `COCCN(CCOC)c1nc(N)c2c(N)nc3c(c2c1C#N)CC(=O)N3Cc1ccc(Cl)cc1`, the inhibition in experiment [1] was 9.48%; in experiment [2], 4.93%.

Regarding `O=c1[nH]c2ccccc2n2c(-c3ccccc3)nnc12`, the inhibition is 36.7% (active) in experiment [1], 34.5% in experiment [2] and 23.1% in experiment [3].

Take `C=CCOc1cccc(C2C(C(=O)c3ccc(C)o3)=C(O)C(=O)N2c2nnc(C)s2)c1` (configuration not stated): the inhibition was 70.1% (active) in [1], 80.5% (active) in experiment [2], 6.36% in [4] and 5.97% in [5].

In the case of `Cn1c2ccccc2c(=O)c2c(=O)n(Cc3ccco3)c(COc3ccccc3)nc21`, the inhibition was 38.4% (active) in [1] and 60.8% (active) in experiment [2].

On to `O=C1c2ccccc2C(=O)c2c1cccc2N1CCN(CCO)CC1`, for which the inhibition in experiment [1] is 43.9% (active); in experiment [2] it was 58.3% (active).

For the compound `CCCn1c(C2CCCN2c2nc(-c3ccc(C)cc3)cs2)nc2cc(Cl)c(N3CCCCC3)cc21` (configuration not stated), the inhibition in [1] was 4.86%; in [2] it was 15.1%.

`Cc1ccc(C2Nc3cccc4cccc(c34)N2)cc1`: the inhibition in experiment [1] was 13.9%; in experiment [2] it was 13.8%.

`COC/C=C/C1=CC2=CC(=O)C(C)(OC(=O)CCC(=O)OC)C(=O)C2=CO1` (configuration not stated): the figures for the inhibition in experiment [1] and in [2] were 43.5% (active) and 59.1% (active), respectively.

Take `O=C(C1=C(O)C(=O)N(c2ncccn2)C1c1cccs1)c1ccco1` (configuration not stated): the inhibition in experiment [1] was 59.5% (active); in experiment [2] it was 88.2% (active).

For the compound `Fc1ccc(CNc2nc3ccccc3n3nnnc23)cc1`, the inhibition in experiment [1] was 36.6% (active); in experiment [2], 41.3% (active).

On to `O=C(COC(=O)Cn1cnc2ccccc21)Nc1cccc2c1C(=O)c1ccccc1C2=O`, for which the inhibition in [1] was 88.4% (active); in experiment [2], 73.3% (active).

On to `C1=C(N2CCOCC2)/C(=C/c2nc3ccccc3[nH]2)CC1`, for which the inhibition in experiment [1] is 55.3% (active); in [2], 63% (active).

On to `COCCn1c(N)c(NCc2ccccc2)c(=O)[nH]c1=O`, for which the values for the inhibition in [1] and in [2] were 37.1% (active) and 62.8% (active), respectively.

Turning to `CC(C)(C)OC(=O)NCCCC1=CC2=CC(=O)C(C)(OC(=O)c3ccco3)C(=O)C2=CO1` (configuration not stated), the inhibition in [1] was 26.3%; in [2], 36.3%.

Turning to `Oc1ccc2ccccc2c1N=Nc1nccs1`, the inhibition in experiment [1] was -28.4%; in experiment [2] it was -52.8%; in experiment [3], 24.3%; in experiment [6], 52.2% (active); in experiment [7] it was 45.8% (active); in experiment [8] it was 46.5% (active). The figures for the inhibition in experiment [9], in [10] and in experiment [11] were 29.6%, 55.1% (active) and 64.9% (active), respectively.

With `COc1ccc(Nc2cc(Cl)ccc2C(=O)O)cn1`, the inhibition is 38.7% (active) in [1] and 53.5% (active) in [2].

As to `CN1C(=O)/C(=C/c2ccco2)SC1=Nc1cccc(C(=O)O)c1`, the inhibition in [1] was 93% (active); in experiment [2], 125% (active); in experiment [12], -7.94%; in [13], 0.8%.

In the case of `COC(=O)[C@H]1[C@H]2C[C@H]3c4[nH]c5ccccc5c4CCN3C[C@@H]2CC[C@@H]1O`, the inhibition is 88.6% (active) in [1], 112% (active) in [2], 22.7% in experiment [12] and -1.66% in experiment [13].

As to `O=C(C[n+]1cc(Br)cc2ccccc21)c1ccc(F)cc1`, the results for the inhibition in experiment [1] and in experiment [2] were 23% and 22.2%, respectively.

For `Cc1ccc(NC(=O)c2cc(-c3ccc(C)o3)nc3ccccc23)nc1`, the values for the inhibition in [1] and in experiment [2] were 12.4% and 41.7% (active), respectively.

Take `Cc1ccc(/C=C(\C#N)C(=O)Nc2cccc3ncccc23)o1`: the inhibition in [1] was 23.1%; in [2], 43.1% (active).

Turning to `COc1ccc2[nH]c(C)c(CCN(Cc3cccs3)C(=S)Nc3ccccc3OC)c2c1`, the inhibition is 14.6% in experiment [1] and 12.4% in experiment [2].

Turning to `C=CCNc1nnc(SCC(=O)N2CCCCC2)c2ccccc12`, the inhibition is 55.6% (active) in experiment [1] and 67.8% (active) in [2].

As to `CN(C)c1ccc(Nc2c3c4c(cccc4n(C)c2=O)C(=O)c2ccccc2-3)cc1`, the inhibition was 80.1% (active) in experiment [1] and 91.2% (active) in experiment [2].

In the case of `Cc1ccc(C(=O)O)cc1-c1ccc(/C=C2\SC(=O)N(CC(=O)Nc3ccc4c(c3)OCO4)C2=O)o1`, the inhibition was 18.5% in [1] and 60.8% (active) in [2].

Regarding `CN1c2ccc(C=O)c3c(C=O)ccc(c23)N(C)C1(C)C`, the inhibition in experiment [1] is 126% (active); in experiment [2], 151% (active); in [3] it was 63.5% (active); in experiment [14] it was 18.5% (active); in [6], 46.9% (active); in experiment [7], 27.9%. Besides, the inhibition is 9.96% in [8]; 13.7% in [9]; 16.3% in experiment [10]; 15.3% in experiment [15]; 10.7% in [16]; 20.4% in experiment [11].

For the compound `Cc1ccc(S(=O)(=O)C(C#N)c2nc3ccccc3nc2N2CCCC2)cc1C` (configuration not stated), the inhibition is 74.9% (active) in experiment [1], 82.8% (active) in experiment [2] and 26.5% in experiment [3].

Consider `N/C(=N\OC(=O)CCc1ccccc1)c1ccc(Cl)cc1`, for which the inhibition in experiment [1] is 1.43%; in experiment [2], -0.05%.

`O=C(COC(=O)c1ccccc1C(=O)N1CCN(c2ccccc2)CC1)NCc1ccccc1`: the inhibition in [1] is 22.1%; in experiment [2] it was 16.5%.
